Molecules are shown by their SMILES. Results filed as inconclusive are left out. Where a call stands in place of a potency, no number is given. Calls of active or inactive are those of the source. Calls come from the whole dose curve; as a rule, active = well fitted activation curve with a large enough effect; inconclusive = small, poorly fitted or top-dose-only effect; inactive = flat fitted curve, though single readings scatter.
Potency is the fitted concentration of half-maximal effect.

The assay is described as follows: qHTS Assay for NPC1 Promoter Activators: Initial hit validation from the primary screen. Conditions: Huh7 NPC1 promoter-luciferase reporter, luminescence, 24 h; series mostly up to 46.1 µM. In a few lines: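 Promoter activation measured as luciferase luminescence (Amplite reagent, 10 minutes ambient) after 24 hours' compound exposure at 37C. Cells: NPC1-luciferase Huh7, 1500 per well, reduced-serum OP-MEM I plus 10% FBS.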
On the technique in general: qHTS replaces the single test concentration by a dilution series.
With `Cc1ccc(N=Cc2sc(O)c3ccccc23)c(C)c1`, the Potency is 1770 nM (active).

In the case of `COC(=O)c1ccc(NC(=O)c2ccc3nc(C)sc3c2)cc1`, the Potency is 888 nM (active).

For the compound `Cc1nn(CCCC(=O)NCc2ccc(F)cc2)c(C)c1[N+](=O)[O-]`, the Potency entry was “inactive”.

Regarding `O=C(CCS(=O)(=O)c1ccccc1)Nc1ccc(-c2nc3ccccc3s2)cc1`, the Potency is 158 nM (active).

As to `Cc1cc(C)cc(N(CC(=O)NC2CCCC2)C(=O)CNC(=O)c2ccco2)c1`, the Potency result is “inactive”.

On to `CCC(C)(C)NC(=O)C(c1ccc(OC)cc1)N(Cc1cccs1)C(=O)CCC(=O)Nc1cc(C)on1` (stereo unspecified), for which the Potency result is “inactive”.

For the compound `Cc1ccccc1NC(=O)CSc1ccc(-c2cccnc2)nn1`, the Potency result was “inactive”.

As to `Cc1ccc(CNC(=O)Nc2ccc(C)cc2)cc1`, the Potency was 25000 nM (active).

In the case of `COc1ccc(C(c2nnnn2CCc2ccccc2)N2CCN(C3CCCC3)CC2)cc1` (stereo unspecified), the Potency entry is “inactive”.

Regarding `Cc1[nH]n(-c2cccc3ccccc23)c(=O)c1/C=N/c1sc2c(c1C#N)CCC2`, the Potency result is “inactive”.

For the compound `O=C(CCCOc1ccc(Cl)cc1)N1CCCCC1`, the Potency was 25000 nM (active).

Take `CCOCC(=O)Nc1c(C(=O)Nc2ccc3c(c2)OCCO3)oc2ccccc12`: the Potency was 888 nM (active).

Turning to `COc1ccc(-c2csc(N(CCCN(C)C)C(=O)c3ccccc3C)n2)cc1`, the Potency result is “inactive”.

On to `COc1ccccc1C(=O)Nc1nnc(SCC(=O)NC2CCCC2)s1`, for which the Potency was 705 nM (active).

Take `O=C(NC1CCCC1)C(c1ccc(F)cc1)N(C(=O)c1csnn1)c1ccccc1` (stereo unspecified): the Potency result is “inactive”.

As for `O=C(c1cc2cc(Br)ccc2[nH]1)N1CCc2ccccc21`, the Potency is 12500 nM (active).

Turning to `CC(=O)Nc1ccc(-c2csc(Nc3ncccn3)n2)cc1`, the Potency is 499 nM (active).

Take `Cc1ccc(N(O)C(=O)NCCCCNC(=O)N(O)c2ccc(C)cc2)cc1`: the Potency is 25000 nM (active).

With `Cc1ccc(S(=O)(=O)N2CCN(c3cnn(C)c(=O)c3Cl)CC2)cc1`, the Potency entry was “inactive”.

Consider `O=C(c1cccc(Oc2ccc([N+](=O)[O-])cc2)c1)N1CCOCC1`, for which the Potency entry is “inactive”.

As to `CC(=O)Nc1ccc(NC(=O)COc2ncnc3ccccc23)cc1`, the Potency result is “inactive”.

On to `CCOC(=O)c1ccccc1NC(=O)CSc1nnc(Cc2cccn2C)n1-c1ccc(F)cc1`, for which the Potency result is “inactive”.

Turning to `CC(=O)NC(CCCN1C(=O)c2ccccc2C1=O)c1nnn(C)n1` (stereo unspecified), the Potency result is “inactive”.

Take `O=C(NCCc1ccccc1)c1cc2ncc(Br)cn2n1`: the Potency was 14100 nM (active).

For `CCOC(=O)CSc1nc2cc3c(cc2cc1C#N)OCO3`, the Potency is 888 nM (active).

Consider `CCCOC(=O)Cn1cnc2scc(-c3ccc(OC)cc3)c2c1=O`, for which the Potency entry is “inactive”.

With `CCN(Cc1nc2cc(Cl)ccc2c(=O)[nH]1)C(=O)C1CC(=O)N(c2cccc3ccccc23)C1` (stereo unspecified), the Potency entry was “inactive”.

Take `O=C(Nc1nc2ccc(F)cc2s1)c1ccc(N2CCCC2=O)cc1`: the Potency is 141 nM (active).

Turning to `COc1ccc(-c2cc(C(=O)Nc3ccccc3F)on2)cc1`, the Potency was 31500 nM (active).

`OCCC1CN(Cc2nc3ccccc3s2)CCN1C1CCCC1` (stereo unspecified): the Potency entry is “inactive”.

`CC(C)C1(CCNC(=O)c2cccs2)CCOC(C)(C)C1` (stereo unspecified): the Potency entry was “inactive”.

For the origin of these results see PubChem BioAssay AID493203 (National Center for Advancing Translational Sciences (NCATS), 2011).
